Source: the supplement of paper PMC10849652
Of roughly 8,800 targets only a part is listed; those with a hit were picked by preference. About 0.5% of all pairs of compound and target were hits.

compound: C1CCN(C1)C(=O)NC2=CC=CC(=C2)NC3=NC=C(C(=N3)NCCC4=CN=CN4)Br; experiment: log2 fold change, soluble protein after heating vs DMSO (PISA); higher = thermal stabilisation; K562 lysate, 10 uM; active = over 0.2 and 3.5 SD of the protein, either way, in both replicates (recomputed)
How it was run: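 Values give the log-two fold change in thermal stability against solvent controls, from duplicates. Crude K562 extract at 1 mg/mL protein, made by dounce homogenisation in PBS pH 7.4 with 1 mM MgCl2, was treated with 10 μM compound for 30 min. After 3 min heating across 48°C-58°C, aliquots were pooled, adjusted to 0.5% NP-40 at 4°C and centrifuged at 21,000xg for 90 min. The supernatant was measured by TMTpro 16plex LC-MS/MS with channel sums equalised.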

Chain of UniProt P28702 (P28702 whole entry, looked up): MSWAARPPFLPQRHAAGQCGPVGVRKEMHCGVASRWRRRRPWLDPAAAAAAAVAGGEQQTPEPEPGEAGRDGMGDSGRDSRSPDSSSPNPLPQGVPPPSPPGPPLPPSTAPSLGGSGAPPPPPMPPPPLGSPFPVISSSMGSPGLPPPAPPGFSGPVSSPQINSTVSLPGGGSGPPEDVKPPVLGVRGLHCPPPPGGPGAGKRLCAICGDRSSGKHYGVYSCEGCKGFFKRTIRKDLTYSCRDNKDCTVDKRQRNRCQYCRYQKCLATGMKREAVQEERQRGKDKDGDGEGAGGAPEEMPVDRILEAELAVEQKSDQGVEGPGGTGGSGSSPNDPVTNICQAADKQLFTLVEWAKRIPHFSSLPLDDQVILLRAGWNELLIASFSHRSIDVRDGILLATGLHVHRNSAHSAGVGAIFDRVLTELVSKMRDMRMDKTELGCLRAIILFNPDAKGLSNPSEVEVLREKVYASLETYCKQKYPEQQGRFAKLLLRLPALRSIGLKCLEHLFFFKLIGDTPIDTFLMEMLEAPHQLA
Chain of UniProt P51812 (P51812 whole entry, looked up): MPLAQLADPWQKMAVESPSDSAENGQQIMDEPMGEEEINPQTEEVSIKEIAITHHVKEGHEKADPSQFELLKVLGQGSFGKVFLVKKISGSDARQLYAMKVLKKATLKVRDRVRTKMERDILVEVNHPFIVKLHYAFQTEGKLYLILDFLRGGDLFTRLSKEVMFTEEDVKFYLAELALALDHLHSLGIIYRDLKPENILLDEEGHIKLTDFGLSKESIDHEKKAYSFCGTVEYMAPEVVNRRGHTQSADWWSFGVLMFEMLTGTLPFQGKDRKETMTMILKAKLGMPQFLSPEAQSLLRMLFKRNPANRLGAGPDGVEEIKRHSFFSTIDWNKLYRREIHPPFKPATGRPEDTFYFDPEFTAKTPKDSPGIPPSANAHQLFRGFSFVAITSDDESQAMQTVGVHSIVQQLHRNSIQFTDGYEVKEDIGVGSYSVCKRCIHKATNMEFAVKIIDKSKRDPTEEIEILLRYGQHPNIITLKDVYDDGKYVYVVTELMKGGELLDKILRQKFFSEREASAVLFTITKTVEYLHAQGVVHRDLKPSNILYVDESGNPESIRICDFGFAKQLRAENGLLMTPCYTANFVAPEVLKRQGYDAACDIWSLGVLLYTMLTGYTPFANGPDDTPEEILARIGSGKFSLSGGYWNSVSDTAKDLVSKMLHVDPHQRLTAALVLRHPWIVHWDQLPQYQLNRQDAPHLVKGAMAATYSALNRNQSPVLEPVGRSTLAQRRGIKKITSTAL
Chain of UniProt Q8TC12 (Q8TC12 whole entry, looked up): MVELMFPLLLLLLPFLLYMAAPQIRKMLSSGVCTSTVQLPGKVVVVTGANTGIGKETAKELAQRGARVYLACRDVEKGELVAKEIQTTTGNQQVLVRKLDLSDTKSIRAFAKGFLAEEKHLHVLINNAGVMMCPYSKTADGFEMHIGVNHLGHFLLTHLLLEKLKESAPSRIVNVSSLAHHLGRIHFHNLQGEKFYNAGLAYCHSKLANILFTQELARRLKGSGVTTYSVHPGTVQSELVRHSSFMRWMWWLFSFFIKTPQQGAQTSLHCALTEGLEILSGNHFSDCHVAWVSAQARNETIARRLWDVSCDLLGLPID
Chain of UniProt Q8WXA3 (Q8WXA3 whole entry, looked up): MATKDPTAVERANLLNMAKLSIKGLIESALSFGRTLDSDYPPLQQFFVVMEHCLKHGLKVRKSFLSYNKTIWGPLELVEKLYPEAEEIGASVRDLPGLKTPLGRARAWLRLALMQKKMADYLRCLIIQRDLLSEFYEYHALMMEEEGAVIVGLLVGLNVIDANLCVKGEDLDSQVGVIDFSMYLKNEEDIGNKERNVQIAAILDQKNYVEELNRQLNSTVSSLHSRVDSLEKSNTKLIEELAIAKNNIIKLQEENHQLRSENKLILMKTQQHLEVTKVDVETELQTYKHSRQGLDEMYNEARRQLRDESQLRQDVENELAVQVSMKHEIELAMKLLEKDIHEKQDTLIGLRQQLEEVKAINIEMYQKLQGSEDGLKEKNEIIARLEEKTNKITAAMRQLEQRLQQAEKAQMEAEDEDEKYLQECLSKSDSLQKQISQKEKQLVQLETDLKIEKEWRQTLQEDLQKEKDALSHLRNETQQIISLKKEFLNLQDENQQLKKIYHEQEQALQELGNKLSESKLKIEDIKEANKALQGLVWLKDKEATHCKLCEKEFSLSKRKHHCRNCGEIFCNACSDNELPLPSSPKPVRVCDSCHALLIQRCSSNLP
Chain of UniProt Q9UPW6 (Q9UPW6 whole entry, looked up): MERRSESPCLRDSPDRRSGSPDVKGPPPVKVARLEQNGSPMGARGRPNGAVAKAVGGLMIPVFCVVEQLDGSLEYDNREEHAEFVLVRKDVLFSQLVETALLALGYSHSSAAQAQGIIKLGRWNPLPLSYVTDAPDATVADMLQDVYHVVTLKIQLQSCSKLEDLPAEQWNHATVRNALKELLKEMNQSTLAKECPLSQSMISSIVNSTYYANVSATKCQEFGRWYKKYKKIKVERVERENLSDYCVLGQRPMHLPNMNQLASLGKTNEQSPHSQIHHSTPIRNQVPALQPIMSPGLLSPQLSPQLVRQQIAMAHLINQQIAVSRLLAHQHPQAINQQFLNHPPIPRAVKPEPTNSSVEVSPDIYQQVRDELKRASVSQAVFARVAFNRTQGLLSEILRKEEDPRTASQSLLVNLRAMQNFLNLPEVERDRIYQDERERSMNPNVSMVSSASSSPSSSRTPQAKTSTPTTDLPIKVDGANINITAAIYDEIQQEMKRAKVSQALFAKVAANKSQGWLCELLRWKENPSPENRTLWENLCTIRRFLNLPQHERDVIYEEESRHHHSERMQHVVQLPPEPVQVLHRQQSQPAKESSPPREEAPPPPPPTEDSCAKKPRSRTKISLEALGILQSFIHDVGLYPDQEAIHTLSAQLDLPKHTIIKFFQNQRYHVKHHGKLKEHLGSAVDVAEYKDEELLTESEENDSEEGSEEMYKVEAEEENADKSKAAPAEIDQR
Chain of UniProt Q96E14 (Q96E14 whole entry, looked up): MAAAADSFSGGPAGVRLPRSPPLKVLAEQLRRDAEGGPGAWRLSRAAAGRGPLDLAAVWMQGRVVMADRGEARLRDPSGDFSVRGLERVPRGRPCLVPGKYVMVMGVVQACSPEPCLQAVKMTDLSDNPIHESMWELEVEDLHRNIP
Chain of UniProt Q8TEB9 (Q8TEB9 whole entry, looked up): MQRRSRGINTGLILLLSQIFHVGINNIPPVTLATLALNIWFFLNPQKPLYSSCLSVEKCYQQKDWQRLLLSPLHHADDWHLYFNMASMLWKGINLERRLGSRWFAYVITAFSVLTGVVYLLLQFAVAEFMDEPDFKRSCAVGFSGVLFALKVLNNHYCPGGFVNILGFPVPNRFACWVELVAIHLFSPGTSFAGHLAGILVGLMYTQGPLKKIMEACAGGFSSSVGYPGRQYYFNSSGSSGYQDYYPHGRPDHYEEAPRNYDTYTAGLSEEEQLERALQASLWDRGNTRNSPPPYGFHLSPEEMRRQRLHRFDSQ
Chain of UniProt Q9NTN9 (Q9NTN9 whole entry, looked up): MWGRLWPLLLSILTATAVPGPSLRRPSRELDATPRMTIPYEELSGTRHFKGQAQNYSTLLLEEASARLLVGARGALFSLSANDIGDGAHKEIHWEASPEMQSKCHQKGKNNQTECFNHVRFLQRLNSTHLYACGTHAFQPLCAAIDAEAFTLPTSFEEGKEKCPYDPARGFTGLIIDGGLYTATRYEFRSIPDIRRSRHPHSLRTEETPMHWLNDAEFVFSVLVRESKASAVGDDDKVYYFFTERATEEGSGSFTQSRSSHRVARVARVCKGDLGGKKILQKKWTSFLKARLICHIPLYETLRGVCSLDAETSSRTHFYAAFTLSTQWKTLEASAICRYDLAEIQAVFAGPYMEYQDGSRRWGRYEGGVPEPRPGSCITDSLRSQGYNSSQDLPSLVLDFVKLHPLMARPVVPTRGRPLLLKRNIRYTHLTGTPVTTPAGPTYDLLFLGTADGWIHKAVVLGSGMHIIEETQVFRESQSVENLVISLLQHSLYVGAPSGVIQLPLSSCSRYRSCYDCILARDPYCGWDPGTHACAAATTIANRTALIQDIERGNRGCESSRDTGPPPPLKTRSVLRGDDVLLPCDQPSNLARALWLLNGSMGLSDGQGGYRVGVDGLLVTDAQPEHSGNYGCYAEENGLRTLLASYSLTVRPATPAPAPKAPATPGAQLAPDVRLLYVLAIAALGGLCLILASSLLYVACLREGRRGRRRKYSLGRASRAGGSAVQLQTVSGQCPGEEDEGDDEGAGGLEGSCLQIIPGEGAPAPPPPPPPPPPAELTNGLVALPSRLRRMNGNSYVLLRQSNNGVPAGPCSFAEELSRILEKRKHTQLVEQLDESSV
Chain of UniProt O75943 (O75943 whole entry, looked up): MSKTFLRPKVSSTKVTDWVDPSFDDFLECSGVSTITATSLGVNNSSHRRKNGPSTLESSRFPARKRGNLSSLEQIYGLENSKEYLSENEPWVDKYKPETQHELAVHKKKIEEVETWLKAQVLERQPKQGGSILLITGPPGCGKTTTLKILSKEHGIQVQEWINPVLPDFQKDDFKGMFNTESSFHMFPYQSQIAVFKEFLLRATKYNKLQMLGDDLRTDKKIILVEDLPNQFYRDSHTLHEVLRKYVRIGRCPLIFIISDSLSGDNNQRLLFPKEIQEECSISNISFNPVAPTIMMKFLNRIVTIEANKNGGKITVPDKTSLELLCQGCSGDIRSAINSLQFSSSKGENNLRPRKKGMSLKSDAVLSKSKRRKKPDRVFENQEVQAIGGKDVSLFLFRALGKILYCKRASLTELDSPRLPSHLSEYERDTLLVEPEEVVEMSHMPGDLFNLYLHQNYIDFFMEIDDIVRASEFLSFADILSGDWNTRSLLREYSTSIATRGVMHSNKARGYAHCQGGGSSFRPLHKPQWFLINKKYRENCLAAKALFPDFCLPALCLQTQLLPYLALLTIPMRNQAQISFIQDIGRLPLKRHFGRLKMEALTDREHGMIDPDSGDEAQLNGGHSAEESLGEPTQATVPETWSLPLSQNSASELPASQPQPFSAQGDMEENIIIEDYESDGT

log2 fold change, inactive:
RAD54L2 (UniProt Q9Y4B4) -0.046
RMI2 (UniProt Q96E14) -0.044
SATB2 (UniProt Q9UPW6) -0.033
SAP30 (UniProt O75446) 0.011
RALGAPB isoform 3 (UniProt Q86X10) -0.119
SCNM1 (UniProt Q9BWG6) -0.054
SERAC1 (UniProt Q96JX3) 0.123
RPS6KA3 (UniProt P51812) 0.082
RHOU (UniProt Q7L0Q8) -0.006
RAB5IF isoform 5 (UniProt Q9BUV8) -0.065
RXRB isoform 3 (UniProt P28702) 0.011
RDH11 (UniProt Q8TC12) -0.037
SEMA4G isoform 2 (UniProt Q9NTN9) 0.034
RAD17 (UniProt O75943) 0.031
RHBDD1 (UniProt Q8TEB9) -0.093
RAP1B (UniProt F5GZG1) -0.081
QSER1, A0A3B3IRW6 0.002
S100A6 (UniProt P06703) 0.352
RPS6KA5 (UniProt O75582) -0.02
RUFY2 isoform 1 (UniProt Q8WXA3) -0.01
RYR1 (UniProt P21817) -0.029
RNF17 (UniProt Q9BXT8) -0.025
RNF2 (UniProt Q99496) 0.048
